In PubChem BioAssay (NCI) one finds growth data, which are given here for eight compounds.

Compounds without any hit were thinned out: in the full panel of roughly 83,000, 20% have a hit.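 The test compound was applied at a single concentration to cells in 96-well plates for 48 hours, and percent growth was recorded.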 Unmarked numbers belong to inactive results. The source made the active and inactive calls. How the source made its calls: active means growth percent below 10; inactive means the rest.

What all share (experiment): NCI-60 one-dose screen, 48 h (100 = growth as untreated, 0 = no growth, -100 = all killed)
What all share (details): 10 µM unless noted

The test system of experiment [1] is SR leukemia.
Experiment [2] relates to RPMI-8226 leukemia.
The subject of experiment [3] is OVCAR-8 ovarian.
Experiment [4] has as its system OVCAR-5 ovarian.
Experiment [5] deals with OVCAR-4 ovarian.
Experiment [6] deals with SK-OV-3 ovarian.
Experiment [7] has as its system IGROV1 ovarian.
The subject of experiment [8] is OVCAR-3 ovarian.
Experiment [9] relates to HS 578T breast.
The test system of experiment [10] is NCI/ADR-RES ovarian.
Experiment [11] deals with T-47D breast.
For experiment [12], the system named is BT-549 breast.
For experiment [13], the system named is MDA-MB-435 melanoma.
In experiment [14] the test system is SW-620 colon.
Experiment [15] has as its system MCF7 breast.
In experiment [16] the test system is HCT-116 colon.
The subject of experiment [17] is HCC-2998 colon.
Experiment [18] deals with KM12 colon.

For the compound `COc1ccc(S(=O)(=O)NCCCNc2cc(-c3c(-c4cccc(OC)c4)nc4sccn34)ccn2)cc1`, the growth is 43.5% in [1]; 13.1% in experiment [2]; 38.5% in [3]; 86.3% in [4]; 36.4% in [5]; 73.4% in [6]. The growth was 51.8% in [7]; 52.1% in experiment [8]; 62.9% in experiment [9]; 32.5% in experiment [10]; 2.13% (active) in experiment [11]; 45.1% in [12]. In addition, the growth in experiment [13] was 44.4%; in experiment [14] it was 63.7%; in experiment [15] it was 34.5%; in [16] it was 47.3%; in [17], 70.7%; in experiment [18] it was 39.6%.
Turning to `CCCCCn1cnc2c(=S)nc[nH]c21`, the growth in experiment [1] is 112%; in experiment [2], 81.9%; in [3], 118%; in experiment [4], 121%; in experiment [5] it was 86.5%; in experiment [6], 98.7%. The growth in experiment [7] is 116%; in [8], 124%; in experiment [9], 101%; in experiment [10], 113%; in experiment [11], 90.8%; in [12], 129%. Besides, the growth in experiment [13] was 105%; in experiment [14] it was 97.8%; in experiment [15], 98.4%; in [16], 106%; in [17], 122%; in experiment [18] it was 109%.
Take `Nc1cc2nc3ccccc3sc-2cc1=O`: the growth in experiment [1] is 2.91% (active); in [2], 45.2%; in experiment [3], 64.4%; in experiment [4], 94.2%; in [5], 73.3%; in experiment [6] it was 90.8%. The growth in [7] is 54.7%; in [8], 65.2%; in experiment [9], 85.1%; in experiment [10] it was 81.1%; in experiment [11] it was 71.1%; in experiment [12], 63.1%. The growth in experiment [13] was -68.2% (active); in [14] it was 84.7%; in experiment [15] it was 44.3%; in [16], 72.7%; in experiment [17] it was 100%; in experiment [18] it was 80.8%.
For `CC/C=C\C[C@H](O)C/C=C1/C(=O)C=C[C@@H]1C/C=C\CCCC(=O)NC`, the growth in experiment [1] is -27% (active); in experiment [2], -3.18% (active); in [3], 11.1%; in [4], 20.2%; in experiment [5], 44.4%; in [6] it was 11.4%. Further, the growth in experiment [7] is 7.71% (active); in experiment [8] it was 4.67% (active); in [9], 47.7%; in [10], 6.92% (active); in [11] it was -0.635% (active); in [12] it was -4.05% (active). Besides, the growth in [13] is 15.2%; in experiment [14], 7.47% (active); in experiment [15] it was 8.89% (active); in [16], -65% (active); in experiment [17] it was -90.7% (active); in experiment [18], -44.3% (active).
As to `COc1ccc(/C=N\NC(=O)c2ccncc2)cc1O`, the growth in experiment [1] was 95.7%; in experiment [2], 104%; in experiment [3], 98.5%; in experiment [4] it was 110%; in experiment [5], 87.8%; in experiment [6], 87.8%. In addition, the growth in experiment [7] was 98.4%; in experiment [8] it was 104%; in experiment [9] it was 110%; in experiment [10], 102%; in experiment [11] it was 87.3%; in experiment [12] it was 98.1%. In addition, the growth in experiment [13] was 98.5%; in experiment [14] it was 107%; in [15], 95.7%; in experiment [16], 94.1%; in experiment [17] it was 101%; in [18] it was 94.2%.
With `O=C1Nc2ccccc2/C1=C/C(=N/c1nnc(-c2ccccc2)s1)c1ccccc1`, the growth in experiment [1] was -23% (active); in experiment [2], -17.5% (active); in experiment [3] it was 36.8%; in experiment [4], 78.9%; in experiment [5], 59.2%; in experiment [6] it was 87.3%. Besides, the growth in [7] is 19.7%; in [8], -20.2% (active); in [9] it was 106%; in experiment [10], 46.2%; in [11] it was 73.7%; in experiment [12], 66.4%. The growth was 51.6% in experiment [13]; -5.52% (active) in experiment [14]; 36.9% in [15]; -51.9% (active) in experiment [16]; 104% in [17]; 87.7% in experiment [18].
Turning to `CCOC(=O)c1nc(Nc2cc(C)[nH]n2)c2ccccc2n1`, the growth in experiment [1] was 81.1%; in experiment [2], 114%; in experiment [3], 111%; in experiment [4] it was 103%; in experiment [5], 82.5%; in experiment [6], 75.8%. Besides, the growth in experiment [7] was 76.2%; in experiment [8] it was 97.7%; in [9], 71.4%; in experiment [10] it was 114%; in [11], 82.3%; in [12], 96.8%. For the same compound, the growth in experiment [13] is 96.8%; in experiment [14], 104%; in experiment [15], 81.5%; in experiment [16], 76.6%; in experiment [17], 107%; in [18], 36.9%.
On to `Nc1c(C(=O)Nc2cccc3c2OCCO3)sc2nc3c(cc12)CN(Cc1ccccc1)CC3`, for which the growth is 35.5% in experiment [1]; 77.5% in experiment [2]; 87.7% in experiment [3]; 95.3% in experiment [4]; 74.5% in [5]; 89.2% in experiment [6]. The growth in experiment [7] was 60.7%; in [8] it was 26.7%; in experiment [9], 66%; in experiment [10] it was 53%; in experiment [11], 68.2%; in [12], 69.7%. Also, the growth in experiment [13] was 6.47% (active); in experiment [14] it was 47.6%; in [15], 28.3%; in [16], 45.4%; in experiment [17], 101%; in [18], 59.4%.
